High-throughput results (PubChem BioAssay)
DT40 TDP1 CPT – growth inhibition of DT40 Tdp1-/-;hTDP1 cells with camptothecin (screen for TDP1 inhibitors) | chicken DT40 Tdp1-/-;hTDP1 cells + 20 nM CPT, ATP luminescence, 48 h | Potency, µM (titrated, usually from 46.2 µM), for inactives: at the highest dose activity change, negative = growth inhibition, usual class: inhibitors | 420,000 compounds, 12% hits; further: potency means the concentration at half of the fitted maximal effect; on the % scale 0 is the no-effect control and ±100 the full control effect; nearly all actives have a fitted effect of over 55% in size
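Chicken DT40 Tdp1-/- cells stably complemented with human TDP1 were seeded at 400 cells/well in medium containing 20 nM camptothecin, exposed to pin-transferred compounds, and grown at 37 °C for at least 48 hr. Viability was read as ATP luminescence.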
IL-1B inflam inh – inflammasome signaling inhibition, IL-1 beta readout | 360,000 compounds, 4.7% hits | THP-1 LPS/ATP IL-1B secretion, AlphaLISA, 16 h; stronger effect = lower value | activity change, % at 57.5 µM; in the data active means activity change below about -50%; inconclusive means mostly about -30% to -49%; further: on the % scale 0 is the no-effect control and ±100 the full control effect
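Secreted IL-1B measured by AlphaLISA bead assay after 16 h compound exposure of THP-1 cells; compounds (final up to 57.5 uM) added 1 h before LPS (250 ng/mL) and ATP (1.25 mM) stimulation; lower signal means less secretion.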
TDP1 cell noCPT – qHTS for Inhibitors of human tyrosyl-DNA phosphodiesterase 1 (TDP1): qHTS in cells in absence of CPT; AID 686978, 2013; Potency, µM (doses to about 46.2 µM), for the others: at the highest dose activity change, negative = growth inhibition, actives largely listed as inhibitors; DT40 Tdp1-/- hTDP1 cells, no CPT, ATP luminescence, 48 h; 420,000 compounds, 15% hits; further: potency means the concentration at half of the fitted maximal effect; on the % scale 0 is the no-effect control and ±100 the full control effect; nearly all actives have a fitted effect of over 55% in size
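No-CPT arm: Tdp1-/-;hTDP1 DT40 cells (400/well) plus compounds, incubated ≥48 hr at 37 °C. Readout CellTiter-Glo luminescence.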
TGFb SMAD3 inh – TGF-b pathway inhibition; 410,000 compounds, 1.2% hits; Potency, µM (series often up to 46.1 µM), without a hit: at the top dose activity, negative = inhibition, usual class: inhibitors; HepG2 CAGA-GFP TGF-b/SMAD3 reporter, GFP fluorescence, 18 h; TGF-beta stimulated, 500 pg/mL final; further: potency means the concentration at half of the fitted maximal effect; on the % scale 0 is the no-effect control and ±100 the full control effect; nearly all actives have a fitted effect of over 65% in size
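First, reporter cells (HEPG2 CAGA-GFP) rested 2 h at 37 degrees C. Next, compounds were pinned in and TGF-beta added to 500 pg/mL final. After 18 h, GFP was imaged per cell and summed per well.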
HepG2 viability – kills HepG2 cells in TGF-b inhibitor counter-screen. 410,000 compounds, 0.76% hits. AID 588856. HepG2 CAGA-GFP viability, ATP luminescence, 18 h. Potency, µM (top dose mostly 46.1 µM), inactives show at the highest dose activity change, negative = cytotoxicity, hits mostly cytotoxic; further: potency means the concentration at half of the fitted maximal effect
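CellTiter-Glo luminescence gave cytotoxicity after 18 hours at 37 degrees C. The cells were HepG2 CAGA-GFP in 1% FBS DMEM, stimulated with 500 pg/mL TGF-beta after compound addition. %Activity was normalised to no-cell wells (complete cell-killing) and DMSO (no toxicity), and curves were fitted and classified.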
TDP1 block – TDP1 (human) enzyme inhibition; Q9NUW8; recombinant TDP1, AlphaScreen DNA substrate cleavage; Potency, µM (titrated, usually from 130 µM), for inactives: at the highest dose activity change, negative = inhibition, usual class: inhibitors; 350,000 compounds, 0.28% hits; further: potency means the concentration at half of the fitted maximal effect; on the % scale 0 is the no-effect control and ±100 the full control effect; nearly all actives have a fitted effect of over 40% in size
Target sequence (Q9NUW8 whole entry, looked up): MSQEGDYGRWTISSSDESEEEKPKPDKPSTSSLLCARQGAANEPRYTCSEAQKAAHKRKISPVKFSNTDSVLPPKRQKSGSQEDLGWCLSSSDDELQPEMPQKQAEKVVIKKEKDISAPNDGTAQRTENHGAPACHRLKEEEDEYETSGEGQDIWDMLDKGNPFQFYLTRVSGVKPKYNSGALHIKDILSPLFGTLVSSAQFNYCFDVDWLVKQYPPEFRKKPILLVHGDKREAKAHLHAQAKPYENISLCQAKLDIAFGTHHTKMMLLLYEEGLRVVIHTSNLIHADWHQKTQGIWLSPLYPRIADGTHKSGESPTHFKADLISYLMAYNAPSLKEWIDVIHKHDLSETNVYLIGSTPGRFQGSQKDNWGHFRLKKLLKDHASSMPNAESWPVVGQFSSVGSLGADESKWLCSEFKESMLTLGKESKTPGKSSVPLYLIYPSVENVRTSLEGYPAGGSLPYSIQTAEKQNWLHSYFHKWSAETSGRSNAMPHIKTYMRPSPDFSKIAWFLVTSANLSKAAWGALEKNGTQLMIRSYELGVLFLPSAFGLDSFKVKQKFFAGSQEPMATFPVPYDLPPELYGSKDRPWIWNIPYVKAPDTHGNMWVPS
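E. coli-derived human Tdp1, 1 nM final. Cpd preinc 15 min RT; substrate 15 nM final, 5 min RT; AS bead mix 10 ug/ml final, 10 min RT. Signal loss = tyrosine-FITC cleavage. No-enzyme wells = max signal.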
Active calls of the source: *; u = inconclusive; x = no result shown; ! = not active in a repeat; [ ] = remark or other dose. Rows were chosen to be rich in hits. Some 18% of all compounds tested hit in one or more screens of this group. Unless noted, the call rests on the fitted dose curve; in most records, active means well fitted curve in the direction sought with a large enough effect; inconclusive means small, poorly fitted or top-dose-only effect, or another doubt; inactive means no such curve, though single readings can be large; an effect the other way counts as inactive or inconclusive.

SMILES	DT40 TDP1 CPT	IL-1B inflam inh	TDP1 cell noCPT	TGFb SMAD3 inh	HepG2 viability	TDP1 block
Cc1cccnc1NC(=O)c1c(O)c2cccc3c2n(c1=O)CCC3	u	34	u	-25%	-14%	4%
COc1ccc(/C=C2\SC(=O)N(CCNC(=O)Cc3coc4cc(C)ccc34)C2=O)cc1OC	u	-3	u	u	-26%	0%
COc1ccc(CCNC(=O)CSc2nnc(-c3cccc(C)c3)o2)cc1OC	-24%	-18	-2%	u	-2%	6%
CC(C)=CCC1=C(OCC(=O)O)C(=O)c2ccccc2C1=O	23µM*	15	29µM*	14µM*	11µM*	0%
O=C1/C(=C/c2ccccc2)Oc2cc(OC(=O)N3CCOCC3)ccc21	u	-68*	u	-3%	0%	3%
O=C(C1COc2ccccc2O1)N1CCc2ccccc2C1 (stereo not given)	-20%	-7	u	-6%	3%	5%[56.1 µM]
Cc1ccc2sc(N(Cc3cccnc3)C(=O)CCS(=O)(=O)c3ccccc3)nc2c1C	5.8µM*	x	6.5µM*	0%	-40%	8%
Cc1oc(-c2ccc(Cl)cc2)nc1CN1CCC(C(=O)NCc2cccs2)CC1	u	-54*	u	-22%	-41%	2%
Cn1c(Cl)c(C(=O)Nc2ccc(Cl)cc2)c2ccccc21	u	56	16µM*	21%	-15%	2%
CSc1ccc(C(=O)C2CCCN(C(=O)CCc3c(C)nn(C)c3C)C2)cc1 (stereo not given)	10µM*	-12	8.2µM*	-14%	-40%	x
O=C(Nc1ccc(Cl)cn1)c1cccc2c(Br)cccc12	u	58	15µM*	-9%	-13%	x
CN(C)c1cc[n+](CC(=O)c2ccc(Br)cc2)cc1	16µM*	16	u	-21%	-45%	0%
CCOc1ccc(NC(=O)Cc2csc(COc3cccc(C)c3)n2)cc1	-18%	x	-28%	18%	9%	-3%
COc1cccc(CNC(=O)c2ccc(S(=O)(=O)N3CCCCC3)cc2)c1	-29%	0	u	-16%	-17%	x
CCOc1ccc2[nH]cc(S(=O)(=O)c3ccc(Cl)cc3)c(=O)c2c1	9.2µM*	2	9.2µM*	-17%	-10%	x
COC(=O)c1ccc(C(NC(=O)OCc2ccccc2)/C(I)=C/[C@@H](C)C(=O)NCC2CC2)cc1 (stereo not given in full)	x	x	x	x	x	5%
CC(C)(C)OC(=O)C[C@H]1C/C=C\C[C@@H](CC(=O)NCCO)C(=O)N2CCC[C@H]2COC1=O	-8%	69	-3%	u	1%	0%
Cc1cccc(NC(=O)Cn2c(=O)n(Cc3ccccc3)c(=O)c3oc4ccccc4c32)c1C	4.6µM*	x	3.3µM*	18%	-1%	3%
CCCCCCCCn1c(=O)c(C(=O)OC)c(N)c2ccccc21	1.3µM*	-95*	3.3µM*	16µM*	-66%	4%
CSc1ccccc1NC(=O)C1(C)CCN1C(=O)Cc1ccc(-c2ccccc2)cc1 (stereo not given)	u	0	18µM*	u	-7%	x
COc1ccc2c(-c3ccccc3)cc(SC(C)C(N)=O)nc2c1 (stereo not given)	-3%	-4	u	4%	9%	3%
CC(C)C(=O)Nc1c(C(=O)N2CCN(c3ccccc3F)CC2)oc2ccccc12	10µM*	x	12µM*	-8%	-9%	2%
Nc1c(Cl)ncnc1N/N=C/c1cccnc1	5%	x	2%	u	42%	9%
CCOc1ccc(C(=O)NC(C(=O)NCC(c2cccs2)N(C)C)C(C)C)cc1 (stereo not given)	-23%	-8	0%	-9%	6%	0%
O=c1[nH]ncc(N/N=C/c2ccccc2)c1Cl	u	4	-17%	-4%	-11%	4%
SMILES	DT40 TDP1 CPT	IL-1B inflam inh	TDP1 cell noCPT	TGFb SMAD3 inh	HepG2 viability	TDP1 block
Cc1ccc(S(=O)(=O)N2CCN(CCNC(=O)C(=O)Nc3ccc(F)cc3)CC2)cc1	1%	-15	u	-24%	-11%	x
CN(C(=O)CSc1nc2ccc(NC(=O)c3cccc(F)c3)cc2s1)c1ccccc1	8.2µM*	x	6.5µM*	-35%	-23%	-2%
CC(=O)Nc1ccc(S(=O)(=O)N2CC3(C)CC2CC(C)(C)C3)cc1 (stereo not given)	-6%	47	u	6%	4%	5%
CC(=O)N1CCCc2cc(S(=O)(=O)N3CCCC(C(=O)NCc4ccccc4)C3)ccc21 (stereo not given)	u	-14	26µM*!	-14%	9%	6%
CC1(Cc2ccc3c(c2)OCO3)C(=O)Nc2ccc(-c3cccc(C(F)(F)F)c3)cc21 (stereo not given)	23µM*	u	21µM*	u	18µM*	x
O=C(N/N=C/c1cc(Cl)ccc1O)c1cccnc1	0.92µM*	234	1µM*	-2%	-22%	x
Cc1nc2ccc(NC(=O)c3ccc(Br)o3)cc2s1	-16%	-57*	u	u	2%	4%
O=C(CN1C(=O)C2CC=CCC2C1=O)Nc1ccc(Br)cc1 (stereo not given)	9%	2	12%	3%	10%	1%
COc1ccccc1-c1ccc2ncnc(NCc3cnc(C)cn3)c2c1	u	x	18µM*	x	x	x
C#CCn1c(=NC(=O)CSC(C)=O)sc2cc(F)ccc21	10µM*	-1	21µM*	u	-39%	x
Cc1ccc(-n2ccnc(NCCc3ccc(S(N)(=O)=O)cc3)c2=O)cc1C	u	x	u	u	-34%	5%
Cn1c(N)c(C(=O)COC(=O)c2nc(Cl)ccc2Cl)c(=O)n(C)c1=O	0%	28	0%	0%	-10%	-1%
CCOc1ccc(CC(=O)N2CCc3cc(OC)c(OC)cc3C2COc2ccc3c(C)cc(=O)oc3c2)cc1 (stereo not given)	-25%	x	-10%	6%	7%	0%
CC1(C)Cc2nc3sc4c(OCc5ccccc5)ncnc4c3cc2CO1	u	55	18µM*	11%	-12%	4%
CCCc1nc2c(Cl)cc(C(F)(F)F)cn2c1Cc1ccc(OC)cc1C	21µM*	44	16µM*	x	x	x
Cc1ccc(S(=O)(=O)CCC(=O)OCC(=O)c2cc(C)n(C)c2C)cc1	-9%	-6	7%	-7%	-2%	6%
CC1CCCN(Cc2cn3c(-c4cccc(Br)c4)nnc3s2)C1 (stereo not given)	23µM*	x	u	-2%	-27%	5%
